# Measured values taken from PubChem BioAssay (Tox21).
# Results filed as inconclusive are left out. A number with no mark means an inactive call. Activity calls are given as the source filed them. The call rests on the fitted dose curve; in most records, active means well fitted activation curve with a large enough effect in the signal ratio in the repeat runs (not every such curve was filed as active); inconclusive means weak or mixed curves; inactive means flat fitted curve, though single readings scatter; the % refers to the signal ratio.
# Test: p53 small molecule agonists, cell-based qHTS assay (AID 1963582)
# Details: HCT-116 p53RE-bla reporter, beta-lactamase FRET ratio, 16 h; series mostly up to 66 µM; activation: at the top concentration
# Excerpt: National Center for Advancing Translational Sciences [NCATS]
# Division of Preclinical Innovation [DPI]
# U.S. Environmental Protection Agency [EPA]
# National Institutes of Environmental Health Sciences [NIEHS]
# National Toxicology Program [NTP]
# U.S. Food and Drug Administration [FDA]
# p53, a tumor suppressor protein, is activated following cellular insult, including DNA damage and other cellular stresses. The activation of p53 regulates cell fate by inducing DNA repair, cell cycle arrest, apoptosis, or cellular senescence. The activation of p53, therefore, is a good indicator of DNA damage and other cellular stresses. […] The activation of the reporter gene under culture conditions can be detected by fluorescence intensity. This cell line was used to screen the Tox21 10K compound library in a 1536-well plate format and to identify agonists that activate the p53 signaling pathway.
# Tox21 Assay Protocol Summary:
# The p53RE-bla cells were dispensed at 4,000 cells/5 ul/well in 1536-well black wall/clear bottom plates using a Multidrop dispenser. After the assay plates were incubated at a 37 C/5% CO2 incubator for 5 hours, 23 nL of compounds dissolved in DMSO, positive controls or DMSO only was transferred to the assay plate by a pin tool. The plates were incubated at 37 C for 16 hours. After 1 uL of LiveBLAzerTM B/G FRET substrate was added using a Flying Reagent Dispenser, the plates were incubated at room temperature for 2 hours, and fluorescence intensity was measured by an Envision plate reader.
# On the % scale 0 is the no-effect control and ±100 the full control effect; potency means the concentration at half of the fitted maximal effect.
SMILES,activation,Potency
Clc1cc(Cl)c(Cl)nc1Cl,0.312%,
O=C(O)c1cccc(Cl)n1,-3.1%,
O=C(O)c1cc(Cl)cc([N+](=O)[O-])c1Cl,-2.86%,
COc1ccc(S(=O)(=O)N2c3ccc(Cl)cc3[C@@](O)(c3ccccc3Cl)[C@H]2C(=O)N2CCC[C@@H]2C(N)=O)cc1OC,-0.214% [at 30.3 µM],
CC(C)SCc1ccco1,-0.98% [at 30.3 µM],
CCCCCCCCCCCCCCCCCCN(C)C,-0.33% [at 30.3 µM],
O=S(=O)(c1ccccc1)c1ccc(Cl)cc1,-5.88%,
CCNC(=O)C(C)OC(=O)Nc1ccccc1 (stereo not given),-4%,
CCCCCCCCCCCCCCCCCC(=O)OCCCCCCCCCCCCCC(C)C,0.165%,
CC(NN)c1ccccc1 (stereo not given),-1.5% [at 13.5 µM],
CC(=O)Oc1cc2c(s1)CCN(C(C(=O)C1CC1)c1ccccc1F)C2 (stereo not given),-1.62% [at 30.3 µM],
CCC(CC)C(=O)O,-0.332%,
OC1OCCOC1O (stereo not given),-3.52%,
O=C(/C=C/c1ccc(O)c(O)c1)O[C@@H]1C[C@](O)(C(=O)O)C[C@@H](O)[C@H]1O,-0.229%,
NS(=O)(=O)c1cc2c(cc1Cl)CN(C1CCCCC1)C2=O,-2.25% [at 30.3 µM],
Cc1cc(CCCOc2c(C)cc(-c3noc(C(F)(F)F)n3)cc2C)on1,-1.58% [at 30.3 µM],
COc1ccc(OC)c(OC)c1,-3.52%,
Cc1ccsc1/C=C/C1=NCCCN1C,1.02% [at 30.3 µM],
C[C@]1(Cn2ccnn2)[C@H](C(=O)O)N2C(=O)C[C@H]2S1(=O)=O,-16.4% [at 30.3 µM],
O=C1CCCCCCCCCCC(=O)OCCO1,-0.842%,

SMILES,activation,Potency
CN(C)Cc1ccccc1,-6.62%,
Cc1c(N)cccc1Cl,-3.13%,
CCCCN1C=CN(C)C1,-0.772% [at 13.5 µM],
O=NN(CCCl)C(=O)NCCCl,-0.219% [at 30.3 µM],
Cc1nc2n(c(=O)c1CCN1CCC(C(=O)c3ccc(F)cc3)CC1)CCS2,-3.04% [at 30.3 µM],
CC(=O)CC(=O)Nc1ccc(C)cc1C,-0.99%,
C=C(C)C1CC=C(C)C(O)C1 (stereo not given),3.83%,
OCCNCc1ccccc1,0.153%,
CC[C@@H](N)CO,-0.152%,
COc1cc(OC)nc(NC(=O)NS(=O)(=O)Nc2ccccc2C(=O)N(C)C)n1,-6.13%,
CC(Oc1cc(Cl)ccc1Cl)C(=O)O (stereo not given),0.105%,
CCCCCCCCN(C)CCCCCCCC,0.365%,
COc1cc2nc(N3CCN(C(=O)C4CCCO4)CC3)nc(N)c2cc1OC (stereo not given),-1.46% [at 30.3 µM],
CS(=O)(=O)c1ccc(-c2cn3ccccc3n2)cc1,1.29% [at 30.3 µM],
BrC(Br)C(Br)Br,-3.94%,
CC(=O)OC1CCCCC1C(C)(C)C (stereo not given),0.148%,
Nc1ccn([C@@H]2O[C@H](CO)[C@@H](O)C2(F)F)c(=O)n1,,199 nM (active)
CCCc1ccc(O)c(OC)c1,1.21%,
Cc1cccc2nccnc12,1.68%,
Oc1ccc2c(c1)CCC2,-4.2%,
